Screening data (PubChem BioAssay)
Compounds with a hit are over-represented: about 1.6% of the library has one in this group of screens.
KCNQ2 block: inhibitors of rat KCNQ2 potassium channel | O88943 | CHO-K1 KCNQ2, FluxOR thallium flux, 20 min; hits give low values | B-score at 10 µM | 1.1% of 310,000 active;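 active = fluorescence ratio B-score at most minus 3 library SDs, with starting brightness B-score within 2 library SDs, cut at about -5.5 in these data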
KCNQ2 pot: enhances the rat KCNQ2 potassium channel; O88943; CHO-K1 KCNQ2, FluxOR thallium flux fluorescence; hits give high values; B-score at 10 µM; 0.54% of 310,000 active;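 active = fluorescence ratio B-score at least 3 SD of library B-scores, with initial fluorescence B-score within 3 of them, cut at about 5.3 in these data; same plate scores as AID 2156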;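 note: B-score of peak minus minimum over baseline fluorescence ratio after K+ and Tl+ stimulus; positive B-score means potentiation of KCNQ2 with more thallium influx and brighter signal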
Kir21 conf inh: confirmation of mouse Kir2.1 potassium channel inhibitors; shares compounds with KCNQ2 pot; 41% of 2,300 active; Tl flux remaining, % of negative control (hits give low values), % at 10 µM; Kir2.1-expressing cells, FluxOR thallium flux fluorescence; hits give low values;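 active = Primary-screen hit whose thallium flux fell at least 3 control SD below untreated wells in both duplicates, with normal baseline fluorescence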;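 note: 0% = blank wells without stimulus and 100% = stimulated no-compound controls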
HEK293 ctr: counter-screen for Kir2.1 inhibitors: effect in parental HEK293 cells; shares compounds with KCNQ2 pot; FluxOR thallium flux fluorescence; 0% = unstimulated blank wells; FluxOR signal as % of negative control (100 = no effect), % at 10 µM; 19% of 2,300 active;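 active = dye signal at least 3 control SD above or below untreated wells in both duplicates, raw fluorescence within 3, either direction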;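 note: percent is based on the flux ratio of peak minus minimum fluorescence over baseline F0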
CHO-K1 Tl ctr: parental CHO-K1 activity in KCNQ2 potentiator counter-screen | shares compounds with KCNQ2 pot | parental CHO-K1 cells, FluxOR thallium flux fluorescence; zero = vehicle mean+3SD, 100% = vehicle-minus-blank window | activity increase over 3SD of controls, % at 10 µM | 43% of 1,200 active | AID 2282;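 active = signal rise of at least 3 SD above the untreated control mean, in both duplicate wells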;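 note: counter screen of KCNQ2 potentiator hits so any rise reflects channel-independent effects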
KCNQ1 pot spec: selectivity of KCNQ2 potentiators: effect on human KCNQ1; shares compounds with KCNQ2 pot; CHO KCNQ1 stable, FluxOR thallium flux fluorescence; beyond 3SD, as % of vehicle-control signal; activation over 3SD threshold, % at 10 µM; 28% of 1,200 active; AID 2283;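 active = fluorescence ratio rise of at least 3 SD of vehicle wells above their mean, in both replicate wells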;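 note: 0% = vehicle mean plus 3 SD and 100% = vehicle minus unstimulated blank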
Target sequence (P51787 whole entry, looked up): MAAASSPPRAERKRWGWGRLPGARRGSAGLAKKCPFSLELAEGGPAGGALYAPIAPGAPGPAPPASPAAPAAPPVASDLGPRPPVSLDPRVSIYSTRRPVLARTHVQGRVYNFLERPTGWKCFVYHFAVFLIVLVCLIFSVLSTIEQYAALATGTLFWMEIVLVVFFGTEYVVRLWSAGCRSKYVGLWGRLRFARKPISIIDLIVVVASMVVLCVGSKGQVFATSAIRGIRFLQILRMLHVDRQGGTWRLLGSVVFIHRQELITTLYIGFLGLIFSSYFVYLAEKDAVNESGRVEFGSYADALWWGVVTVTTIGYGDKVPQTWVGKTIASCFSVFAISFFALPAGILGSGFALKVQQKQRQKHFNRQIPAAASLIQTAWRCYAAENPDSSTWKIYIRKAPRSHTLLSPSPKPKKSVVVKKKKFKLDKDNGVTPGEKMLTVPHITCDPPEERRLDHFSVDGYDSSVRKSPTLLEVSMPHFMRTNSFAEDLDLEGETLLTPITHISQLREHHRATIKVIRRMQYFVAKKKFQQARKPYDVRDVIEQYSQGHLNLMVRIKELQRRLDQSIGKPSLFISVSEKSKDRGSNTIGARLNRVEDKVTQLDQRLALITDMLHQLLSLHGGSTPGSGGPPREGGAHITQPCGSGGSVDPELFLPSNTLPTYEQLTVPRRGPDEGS
KCNQ2 pot confirm: rat KCNQ2 channel potentiator confirmation | shares compounds with KCNQ2 pot | CHO-KCNQ2 cells, FluxOR thallium flux fluorescence | potentiation, less the hit threshold, % at 10 µM | 68% of 1,200 active | AID 2287;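 active = fluorescence ratio rising 3 SD or more over the vehicle control mean in both replicates, plus primary screen hit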;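 note: peak minus minimum thallium fluorescence divided by baseline after K/Tl stimulus; 0% = vehicle mean plus 3 SD and 100% = vehicle minus unstimulated blank difference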
Kir2-1 sel: mouse Kir2.1 off-target activity of KCNQ2 potentiators | 2% of 1,200 active | shares compounds with KCNQ2 pot | activity over 3SD threshold, % at 10 µM | HEK293 Kir2.1, FluxOR thallium flux fluorescence;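 active = fluorescence ratio rise of at least 3 SD above the vehicle-control mean, seen in both replicates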;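 note: 0% = vehicle mean plus 3 SD and 100% = vehicle minus no-stimulus blank window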
KCNQ2 W236L pot: rat KCNQ2 W236L mutant potentiation by KCNQ2 potentiators. shares compounds with KCNQ2 pot. CHO KCNQ2-W236L, automated patch clamp current. current increase over 3SD of negative controls (%), hits give high values, % at 25 µM. 10% of 940 active;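 active = current increase at least 3 SD of the untreated controls above them in both duplicate recordings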
* = called active by the depositor; i = inactive; nt = not tested or not shown.

SMILES	KCNQ2 block	KCNQ2 pot	Kir21 conf inh	HEK293 ctr	others
CC(CCCN(C)C)C(Cc1ccccc1)c1ccccc1 (centres undefined)	i	nt	47.5%*	i
CCOc1ccc(Oc2ccccc2NC(=O)CN2C(=O)NC3(CCCC3)C2=O)cc1	i	5.93*	i	i	CHO-K1 Tl ctr=-6.8;KCNQ1 pot spec=-18.5;KCNQ2 pot confirm=26.0*;Kir2-1 sel=-39.3;KCNQ2 W236L pot=i
O=C(CCC(=O)c1ccc(Cl)cc1)OCc1nc2ccsc2c(=O)[nH]1	i	0.01	nt	nt
Cn1c(=O)c2c(ncn2CC(=O)N/N=C/C=C/c2ccccc2[N+](=O)[O-])n(C)c1=O	i	nt	nt	nt
COC(=O)c1c(NC(=O)c2ccco2)sc2c1CCC2	i	nt	nt	nt
CC1CCCN(CCCNC(=O)c2ccc(N3CCCC3=O)cc2)C1 (centres undefined)	i	0.96	nt	nt
Cc1cccn2c(=O)nc(SCC(=O)N3CCC(C)CC3)nc12	i	0.03	nt	nt
CCOc1cc(N2CCOCC2)c(OCC)cc1NC(=O)C1CCCC1	i	4.23	nt	nt
Cc1cc(C(F)(F)F)nc(SCC(=O)NC2CCCCC2)n1	i	1.15	nt	nt
O=C(NCCCCc1ccccc1)Nc1cccc(F)c1	i	13.1*	i	i	CHO-K1 Tl ctr=-1.8;KCNQ1 pot spec=-19.5;KCNQ2 pot confirm=27.2*;Kir2-1 sel=-40.4;KCNQ2 W236L pot=i
O=C(N/N=C/c1ccccn1)c1cc(Br)ccc1O	i	7.29*	i	227.5%*	CHO-K1 Tl ctr=-13.6;KCNQ1 pot spec=-0.2;KCNQ2 pot confirm=44.1*;Kir2-1 sel=-23.7;KCNQ2 W236L pot=i
Nc1nc(C2CC2)c(Sc2sc(N)nc2C2CC2)s1	i	nt	74.0%*	i
O=C1ON=C(c2ccccc2)/C1=C/c1ccc(O)cc1	i	nt	i	i
Cc1[nH]c2ccccc2c1C(=O)CSC(=S)N1CCOCC1	i	nt	nt	nt
O=C(CCC1CCCC1)NNC(=O)c1cccc(Cl)c1	i	6.09*	i	i	CHO-K1 Tl ctr=106.5*;KCNQ1 pot spec=-18.2;KCNQ2 pot confirm=15.2*;Kir2-1 sel=-11.2;KCNQ2 W236L pot=i
CC1COC(=O)C(NNc2ccc(Cl)c(Cl)c2)=N1 (centres undefined)	i	0.64	nt	nt
CC(C)CCC(CCNCc1ccccn1)c1ccc(Cl)cc1 (centres undefined)	i	0.09	35.5%*	i
COc1ccccc1NC(=O)C(C)NC(c1ccccc1)c1ccccc1 (centres undefined)	i	1.37	nt	nt
Cc1cccc(NC(=O)NCCCCc2ccccc2)c1	i	nt	nt	nt
CC(C(=O)Nc1nccs1)N1C(=O)c2ccccc2S1(=O)=O (centres undefined)	i	0.65	nt	nt
CCOC(=O)CSC1=C(C#N)C(c2ccc(F)cc2)C(C(C)=O)=C(C)N1 (centres undefined)	i	8.06*	i	i	CHO-K1 Tl ctr=13.6*;KCNQ1 pot spec=-20.4;KCNQ2 pot confirm=4.6*;Kir2-1 sel=-44.4;KCNQ2 W236L pot=i
CC(NC(=O)C12CC3CC(CC(C3)C1)C2)c1ccc2c(c1)OCCO2 (centres undefined)	i	3.87	nt	nt
COc1cc(C(C(=O)Nc2c(C)cccc2C)N(C)C(=O)c2ccc(-n3cnnn3)cc2)ccc1O (centres undefined)	i	nt	nt	nt
O=C(CC12CC3CC(CC(C3)C1)C2)NC(Cc1ccccc1)C(=O)O (centres undefined)	i	0.32	nt	nt
CCOc1cc(N2CCOCC2)c(OCC)cc1NC(=O)Cc1cccc2ccccc12	i	8.23*	i	i	CHO-K1 Tl ctr=2.4*;KCNQ1 pot spec=25.9*;KCNQ2 pot confirm=9.3*;Kir2-1 sel=-41.1;KCNQ2 W236L pot=i
SMILES	KCNQ2 block	KCNQ2 pot	Kir21 conf inh	HEK293 ctr	others
Cc1ccc(NC2Sc3ccccc3NC2=O)cc1Cl (centres undefined)	i	0.01	nt	nt
CN1CCN(CC#CCn2c3ccccc3c3ccccc32)CC1	i	nt	31.5%*	i
S=c1[nH]c2cc(-c3ccccc3)ccc2o1	i	17.9*	i	499.5%*	CHO-K1 Tl ctr=-16.8;KCNQ1 pot spec=-5.9;KCNQ2 pot confirm=99.8*;Kir2-1 sel=3.9*;KCNQ2 W236L pot=i
CCOc1ccc(/C=C2\SC(=S)NC2=O)cc1OC	i	3.8	nt	nt
Cc1cc(C)c(NC(=O)CC(=O)c2ccccc2)c(Cl)c1	i	1.95	nt	nt
COc1ccc(Cn2c(CO)cnc2SCC(=O)Nc2cccc(NC(C)=O)c2)cc1	i	0.52	nt	nt
COc1ccc(-c2csc(N=C(N)N)n2)cc1	i	1.33	nt	nt
C=CCn1c(SCc2cccc3ccccc23)nnc1-c1cccnc1	i	nt	45.0%*	i
Cn1c(-c2ccc3c(c2)OCO3)cnc1NCc1ccccc1	i	nt	30.5%*	i
Cc1nnc(SCC(=O)c2ccc(Cl)cc2)s1	i	0.86	nt	nt
COc1ccc(C(=O)Nc2cc(OC)cc(OC)c2)cc1	i	4.39	nt	nt
Cc1nn(C)c(C(=O)NNC(=S)NCc2ccccc2)c1Cl	i	nt	nt	nt
CN1CC(=O)N2Cc3[nH]c4ccccc4c3C[C@H]2C1=O	i	nt	nt	nt
FC(F)(F)c1cccc(CN2CCC(c3cc(-c4cccs4)n[nH]3)CC2)c1	i	nt	nt	nt
CC(C)Cc1ccc(CN2CCCC(NC(=O)c3ccnn3C)C2)cc1 (centres undefined)	i	nt	nt	nt
C/C(=C\C(=O)c1ccccc1)Nc1ccc(Cl)c(Br)c1	i	0.64	nt	nt
COCCn1c(=O)[nH]c2cc(C(=O)Nc3cccc(C(C)=O)c3)ccc2c1=O	i	nt	nt	nt
Cc1ccc(-n2nc3c(c2NC(=O)CC(C)C)CS(=O)(=O)C3)cc1	i	0.97	nt	nt
COc1ccccc1CNC(=O)Cc1c[nH]c2ccccc12	i	nt	nt	nt
Cn1c(C2=C(O)CN(Cc3ccccc3)C2=N)nc2ccccc21	i	nt	nt	nt
NC(=O)SCC(=O)Nc1cccc(Cl)c1	i	7.69*	i	i	CHO-K1 Tl ctr=16.3*;KCNQ1 pot spec=-5.6;KCNQ2 pot confirm=12.4*;Kir2-1 sel=-43.8;KCNQ2 W236L pot=i
Cc1ccc(S(=O)(=O)NCCSc2nnnn2-c2ccccc2)cc1	i	0.37	67.5%*	i
CC1=CC(C)(C)N(C(=O)CNC2CCCCC2)c2cc(C)ccc21	i	nt	50.5%*	i
CCOc1cc(C=O)cc(Br)c1OCC(N)=O	i	1.87	nt	nt
COCCn1c(C)cc(C(=O)CSc2nc(C)cc(C)c2C#N)c1C	i	nt	nt	nt
Cc1ccc(-c2csc(N=C(N)N)n2)c(C)c1	i	nt	40.0%*	i
Cc1ccc(C2C3=C(NCCN=C3c3ccccc3)C(=O)N2c2ccccc2)cc1 (centres undefined)	i	nt	i	i
CC(C)(c1ccccc1)c1ccc(OCCCN2CCNCC2)cc1	i	1.98	49.5%*	i
O=S(=O)(c1ccccc1)N1CCC(=NO)CC1	i	1.4	nt	nt
